Laboratory results reported in PubChem BioAssay (NCATS).
Values joined by “and” are separate entries in the source; they are usually repeats but may differ in a detail not shown here. Equal entries are not always repeated. Inconclusive results are not listed. Active and inactive are the calls of the source. Unless noted, calls follow the shape of the full dose curve.

What was measured:
[1] = molecular target: Glucocorticoid receptor (Homo sapiens) (UniProt P04150); experiment: qHTS assay for small molecule agonists of glucocorticoid receptor signaling (AID 588532; active = well fitted curve in the direction sought with a large enough effect in the signal ratio, with a control signal flat; the % refers to the signal ratio;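 also: 100% = dexamethasone at 0.1 µM and 0% = DMSO only wells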); conditions: HeLa MMTV-bla, beta-lactamase ratio, agonist, 18 h; activation: stronger effect = higher value, percent of dexamethasone control, DMSO zero
Summary of the method: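 Quantitative HTS using CellSensor MMTV-bla HeLa cells in charcoal/dextran-treated serum; compounds tested up to 92 uM. After 18 h at 37 C, CCF4 dye reported reporter induction.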

[2] = molecular target: Peroxisome proliferator-activated receptor delta (Homo sapiens) (UniProt Q03181); experiment: qHTS assay for small molecule antagonists of peroxisome proliferator-activated receptor delta signaling (AID 588535; active = well fitted inhibition curve with a large enough effect in the signal ratio, with a control signal flat, not every such curve was filed as active; the % refers to the signal ratio)
Summary of the method: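 Antagonist-mode qHTS using GeneBLAzer PPAR-delta-UAS-bla HEK293T cells; compound exposure 18 hrs at 37 C over a titration. Ratiometric CCF4 fluorescence at 460/530 nm; concentration-response points fitted to the Hill equation.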

[3] = molecular target: Vitamin D3 receptor (Homo sapiens) (UniProt P11473); experiment: qHTS assay for small molecule agonists of vitamin D receptor signaling (AID 588543);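 also: 0% = DMSO basal and 100% = reference agonist control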
Summary of the method: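 Agonist-mode beta-lactamase reporter: HEK293T VDR-UAS-bla cells in charcoal-stripped 2% FBS, compound series 16 h 37 C, CCF4 2 h RT. EC50 from Hill fit, scaled against DMSO and 50 nM calcitriol control.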

[4] = qHTS assay for small molecule agonists of retinoid X receptor alpha signaling (AID 588544); conditions: HEK293T RXRa-UAS-bla, beta-lactamase reporter, 18 h; 530 nm emission
[5] = qHTS assay for small molecule activators of the nuclear factor-kappa B (NF-kB) signaling pathway (AID 651749; active = well fitted activation curve with a large enough effect in the signal ratio; the % refers to the signal ratio; also: series mostly up to about 77 µM; % of control where 0% means no effect); conditions: NF-kB-bla ME-180 cells, beta-lactamase FRET ratio, 16 h; activation: stronger effect = higher value
Summary of the method: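 FRET-based beta-lactamase detection in ME-180 cells reports NF-kB response-element-driven transcription following overnight (16 hr) compound treatment.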

[6] = molecular target: Androgen receptor (Homo sapiens) (UniProt P10275); experiment: qHTS assay for small molecule agonists of androgen receptor signaling (AID 588515; active = well fitted curve in the direction sought with a large enough effect in the signal ratio, with a control signal flat; the % refers to the signal ratio; also: % is scaled to controls: 0 for no effect and ±100 for the full control effect); conditions: AR-UAS-bla HEK293, beta-lactamase ratio, agonist 16 h; stronger effect = higher value
Summary of the method: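 Stimulation of an AR-responsive β-lactamase reporter in GripTite HEK293 cells was measured after 16 h compound exposure at 37 °C, via CCF4 fluorescence after 2 h RT. EC50 from Hill fits, normalized to R1881 at 30 nM.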

[7] = molecular target: Bile acid receptor (Homo sapiens) (UniProt Q96RI1); experiment: qHTS assay for small molecule agonists of farnesoid X receptor signaling (AID 588527); conditions: HEK293T FXR-UAS-bla, beta-lactamase ratio, 16 h; activation: stronger effect = higher value;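 also: series mostly up to about 77 µM; 0% = vehicle basal and 100% = reference agonist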
Summary of the method: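 Agonist-mode beta-lactamase reporter in GeneBLAzer FXR-UAS-bla HEK293T cells, titration up to 92 uM, 16 h exposure at 37 C, CCF4 fluorescence. Response scaled to DMSO (0%) and 100 uM chenodeoxycholic acid (100%), then Hill-fitted for EC50 and efficacy.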

[8] = qHTS assay for small molecule agonists of the antioxidant response element (ARE) signaling pathway (AID 651741; active = well fitted activation curve with a large enough effect in the signal ratio; the % refers to the signal ratio; also: potency is read from the fitted curve at half-maximal effect; as to activation: % of control where 0% means no effect)
Summary of the method: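 Agonist activity is measured as ARE-driven beta-lactamase expression in a stable HepG2 reporter line, using 16 h compound treatment at 37 C and a FRET substrate fluorescence readout after 2 h.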

[9] = molecular target: Bile acid receptor (Homo sapiens) (UniProt Q96RI1); experiment: qHTS assay for small molecule antagonists of farnesoid X receptor signaling (AID 588526); also: % is scaled to controls: 0 for no effect and ±100 for the full control effect
Summary of the method: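 Beta-lactamase reporter antagonist mode: HEK293T FXR-UAS-bla cells, titrated compound, CDCA stimulation, 16 h 37 C, CCF4 dye 2 h RT. Data normalized to CDCA 50 uM and DMSO; Hill-fit IC50.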

[10] = molecular target: Glucocorticoid receptor (Homo sapiens) (UniProt P04150); experiment: qHTS assay for small molecule antagonists of glucocorticoid receptor signaling (AID 588533; active = well fitted inhibition curve with a large enough effect in the signal ratio, with a control signal flat, not every such curve was filed as active; the % refers to the signal ratio;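 also: cells stimulated with 2 nM dexamethasone as agonist; % is scaled to controls: 0 for no effect and ±100 for the full control effect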)
Summary of the method: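 Antagonist-mode qHTS: compound titrations added to GRE-bla HeLa cells, then dexamethasone 2 nM final; 18 h, 37 C. CCF4 FRET fluorescence normalized to dexamethasone and DMSO; IC50 from Hill fit.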

[11] = qHTS assay for small molecule activators of the human pregnane X receptor (PXR) signaling pathway (AID 720659; call rule not given here; also: 0% is about no effect)
[12] = molecular target: Androgen receptor (Homo sapiens) (UniProt P10275); experiment: qHTS assay for small molecule antagonists of androgen receptor signaling (AID 588516; active = well fitted curve in the direction sought with a large enough effect in the signal ratio, with a control signal flat, not every such curve was filed as active; the % refers to the signal ratio; also: % is scaled to controls: 0 for no effect and ±100 for the full control effect)
Summary of the method: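 Antagonist mode: inhibition of R1881-stimulated (10 nM final) bla reporter in GeneBLAzer AR HEK 293 cells, 16 h at 37C, compounds titrated. IC50 and efficacy from Hill-equation fits of 405/460–530 nm FRET ratios.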

Glucocorticoid receptor (Homo sapiens), sequence (P04150 whole entry, looked up): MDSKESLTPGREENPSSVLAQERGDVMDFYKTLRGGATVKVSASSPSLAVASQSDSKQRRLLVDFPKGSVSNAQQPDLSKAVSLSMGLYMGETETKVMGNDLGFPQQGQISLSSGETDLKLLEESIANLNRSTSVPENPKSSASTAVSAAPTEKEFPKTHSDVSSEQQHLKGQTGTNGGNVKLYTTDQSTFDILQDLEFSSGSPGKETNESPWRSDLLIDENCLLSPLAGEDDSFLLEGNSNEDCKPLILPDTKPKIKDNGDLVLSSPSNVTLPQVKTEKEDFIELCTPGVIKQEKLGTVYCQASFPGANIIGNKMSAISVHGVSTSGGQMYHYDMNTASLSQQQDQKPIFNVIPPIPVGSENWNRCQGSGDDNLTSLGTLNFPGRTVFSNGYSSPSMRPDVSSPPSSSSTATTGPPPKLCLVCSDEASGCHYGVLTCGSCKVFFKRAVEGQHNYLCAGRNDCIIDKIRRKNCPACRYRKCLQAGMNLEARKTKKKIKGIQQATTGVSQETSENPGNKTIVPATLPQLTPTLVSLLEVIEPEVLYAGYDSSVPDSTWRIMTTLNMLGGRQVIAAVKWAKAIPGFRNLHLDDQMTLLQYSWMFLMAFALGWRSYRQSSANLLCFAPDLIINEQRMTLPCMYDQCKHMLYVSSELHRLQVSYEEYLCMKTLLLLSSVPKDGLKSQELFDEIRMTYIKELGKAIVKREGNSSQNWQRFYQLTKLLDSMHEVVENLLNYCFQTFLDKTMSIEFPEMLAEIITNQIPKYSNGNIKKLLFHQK
Peroxisome proliferator-activated receptor delta (Homo sapiens), sequence (Q03181 whole entry, looked up): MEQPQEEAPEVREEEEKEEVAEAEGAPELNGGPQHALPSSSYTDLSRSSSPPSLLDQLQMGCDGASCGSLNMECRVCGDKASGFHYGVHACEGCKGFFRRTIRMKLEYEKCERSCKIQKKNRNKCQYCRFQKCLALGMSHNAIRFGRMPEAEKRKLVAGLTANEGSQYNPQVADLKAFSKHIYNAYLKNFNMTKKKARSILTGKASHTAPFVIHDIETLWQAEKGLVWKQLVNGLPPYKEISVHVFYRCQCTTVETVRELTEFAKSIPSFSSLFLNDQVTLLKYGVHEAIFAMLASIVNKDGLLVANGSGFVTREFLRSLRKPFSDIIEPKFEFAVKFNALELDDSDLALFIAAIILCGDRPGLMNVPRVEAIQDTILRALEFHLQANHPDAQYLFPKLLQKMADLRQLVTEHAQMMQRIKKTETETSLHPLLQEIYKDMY
Bile acid receptor (Homo sapiens), sequence (Q96RI1 whole entry, looked up): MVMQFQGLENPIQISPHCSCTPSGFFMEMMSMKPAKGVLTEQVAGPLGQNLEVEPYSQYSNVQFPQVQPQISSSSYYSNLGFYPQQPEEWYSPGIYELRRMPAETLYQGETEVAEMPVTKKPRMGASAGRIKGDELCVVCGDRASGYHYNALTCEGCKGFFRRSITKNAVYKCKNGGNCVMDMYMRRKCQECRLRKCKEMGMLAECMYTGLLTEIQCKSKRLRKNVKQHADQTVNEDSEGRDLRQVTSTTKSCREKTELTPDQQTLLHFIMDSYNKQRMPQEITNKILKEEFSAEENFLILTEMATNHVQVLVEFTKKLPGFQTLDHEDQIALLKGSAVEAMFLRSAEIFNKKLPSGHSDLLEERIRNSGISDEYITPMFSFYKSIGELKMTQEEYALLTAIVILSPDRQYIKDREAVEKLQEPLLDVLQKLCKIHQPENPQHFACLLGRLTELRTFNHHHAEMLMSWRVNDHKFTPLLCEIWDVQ
Vitamin D3 receptor (Homo sapiens), sequence (P11473 whole entry, looked up): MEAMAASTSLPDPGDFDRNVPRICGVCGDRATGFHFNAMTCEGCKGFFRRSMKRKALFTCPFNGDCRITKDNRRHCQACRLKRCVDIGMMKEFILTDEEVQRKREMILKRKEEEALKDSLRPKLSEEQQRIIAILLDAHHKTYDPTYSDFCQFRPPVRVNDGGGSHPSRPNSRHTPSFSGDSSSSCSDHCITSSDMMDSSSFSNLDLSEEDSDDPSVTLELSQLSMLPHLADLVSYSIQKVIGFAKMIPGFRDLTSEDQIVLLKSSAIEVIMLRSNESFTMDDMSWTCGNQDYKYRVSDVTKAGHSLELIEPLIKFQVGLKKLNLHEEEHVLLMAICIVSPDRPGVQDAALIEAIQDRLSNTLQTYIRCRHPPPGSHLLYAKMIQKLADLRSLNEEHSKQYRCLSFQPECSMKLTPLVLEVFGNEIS
Androgen receptor (Homo sapiens), sequence (P10275 whole entry, looked up): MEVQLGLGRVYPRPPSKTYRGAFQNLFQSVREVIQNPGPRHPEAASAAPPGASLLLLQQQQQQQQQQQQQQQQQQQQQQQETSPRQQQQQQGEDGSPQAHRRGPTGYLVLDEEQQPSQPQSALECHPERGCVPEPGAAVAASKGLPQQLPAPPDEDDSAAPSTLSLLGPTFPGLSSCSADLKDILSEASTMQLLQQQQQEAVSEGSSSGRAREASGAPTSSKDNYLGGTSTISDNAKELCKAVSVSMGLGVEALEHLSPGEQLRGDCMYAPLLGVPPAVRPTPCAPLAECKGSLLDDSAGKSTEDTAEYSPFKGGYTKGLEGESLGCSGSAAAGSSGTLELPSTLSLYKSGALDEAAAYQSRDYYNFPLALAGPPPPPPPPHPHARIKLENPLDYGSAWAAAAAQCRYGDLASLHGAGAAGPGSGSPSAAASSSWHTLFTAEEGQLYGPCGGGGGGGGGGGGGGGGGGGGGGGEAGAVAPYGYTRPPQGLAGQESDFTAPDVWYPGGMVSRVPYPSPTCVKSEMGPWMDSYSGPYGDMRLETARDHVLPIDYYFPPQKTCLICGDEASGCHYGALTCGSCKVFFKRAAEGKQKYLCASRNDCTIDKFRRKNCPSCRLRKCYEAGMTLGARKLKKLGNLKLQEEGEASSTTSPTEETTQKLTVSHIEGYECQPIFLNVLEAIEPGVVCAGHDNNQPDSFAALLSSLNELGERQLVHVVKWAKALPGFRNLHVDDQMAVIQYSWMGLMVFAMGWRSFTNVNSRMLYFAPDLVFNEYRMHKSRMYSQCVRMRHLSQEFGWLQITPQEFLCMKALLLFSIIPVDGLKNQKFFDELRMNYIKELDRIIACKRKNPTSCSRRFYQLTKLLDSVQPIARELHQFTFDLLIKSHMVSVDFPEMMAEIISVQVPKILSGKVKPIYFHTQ

C=C(C)CN(CC)c1c([N+](=O)[O-])cc(C(F)(F)F)cc1[N+](=O)[O-]
inactive: activation [1] 1.61% | Potency [2] | outcome [3] | activation [5] -4.66%
3.32%: max response [4]

O=P(OCC(Br)CBr)(OCC(Br)CBr)OCC(Br)CBr (stereo not drawn)
inactive: activation [6] -12.7% | activation [7] 0.554% | Potency [2]
active: Potency [8] 15.4 µM

CCSC(C)CC1CC(=O)C(/C(CC)=N/OC/C=C/Cl)=C(O)C1 (stereo not drawn)
inactive: activation [6] 3.31% | Potency [9] | activation [7] 0.0799% | Potency [2] | outcome [3]

CS(=O)(=O)c1cc(C(F)(F)F)ccc1C(=O)c1cnoc1C1CC1
inactive: activation [1] 11.4% | Potency [2] | activation [5] 0.439%

COc1nc(C)nc(NC(=O)NS(=O)(=O)c2ccccc2Cl)n1
inactive: activation [1] -6.7% | Potency [10] | Potency [8] | outcome [11]
-7.69%: max response [4]

C=C1CC[C@H](O)C/C1=C/C=C1\CCC[C@]2(C)[C@@H]([C@H](C)CCCC(C)C)CC[C@@H]12
active: Potency [8] 23.7 µM

CCOP(=S)(OCC)Oc1ccc(S(C)=O)cc1 (stereo not drawn)
-0.202%: max response [4]
inactive: Potency [2] | outcome [3] | Potency [8]

Clc1ccc([C@@]2(Cn3cncn3)C[C@@H](Br)CO2)c(Cl)c1
inactive: Potency [9] | activation [7] 3.84% | activation [1] -12.1% | Potency [2] | outcome [3]

COP(=S)(OC)Oc1c(Cl)cc(C)cc1Cl
0.267%: max response [4]
inactive: outcome [3] | activation [5] -0.0055%

COC(=O)c1sccc1S(=O)(=O)NC(=O)Nc1nc(C)nc(OC)n1
inactive: Potency [2] | outcome [3] | Potency [8] | activation [5] -1.57% | outcome [11]

CCN(CC)C(=O)C(C)Oc1cccc2ccccc12 (stereo not drawn)
inactive: Potency [9] | activation [7] -1.49% | Potency [8]
5.95%: max response [4]

CC(=O)[C@H]1[C@H](C#N)C[C@H]2[C@@H]3CC=C4C[C@@H](O)CC[C@]4(C)[C@H]3CC[C@@]21C
inactive: activation [7] -2.16% and -0.929% | outcome [3]

CC1=C(C(=O)Nc2ccccc2)SCCO1
inactive: activation [6] -8.15% | Potency [12] | Potency [9] | activation [7] -5.36% | activation [1] -5.7% | Potency [10] | Potency [8]
-2.97%: max response [4]

CCOP(N)(=O)Oc1ccc(SC)c(C)c1 (stereo not drawn)
inactive: activation [6] -2.98% | Potency [12] | Potency [9] | activation [7] 3.26% | activation [1] -9.53% | Potency [10] | Potency [2] | outcome [3] | Potency [8] | activation [5] 0.0027%
-16.6%: max response [4]

CCOP(=S)(OCC)Oc1nc(Cl)n(C(C)C)n1
inactive: activation [1] 12.9% | activation [5] 1.85%

COC(=O)c1ccccc1S(=O)(=O)NC(=O)N(C)c1nc(C)nc(OC)n1
-6.9%: max response [4]
inactive: Potency [9] | Potency [10] | Potency [8] | activation [5] -0.341% | outcome [11]

Nc1cnn(-c2ccccc2)c(=O)c1Cl
-6.12%: max response [4]
inactive: activation [1] -1.22% | Potency [10] | Potency [2] | outcome [3] | activation [5] -0.283% | outcome [11]

O=C(O)C(F)(F)C(F)(F)C(F)(F)C(F)(F)C(F)(F)F
6.49%: max response [4]
inactive: activation [1] 4.09% | Potency [10] | Potency [2] | outcome [3] | Potency [8]

Nc1nc(N)nc(Cl)n1
-8.55% and -12.5% and -6.12%: max response [4]
inactive: activation [1] -0.33% and 1.13% | Potency [10] | Potency [8] | outcome [11]

CCOP(=S)(NC(C)C)Oc1ccccc1C(=O)OC(C)C (stereo not drawn)
inactive: Potency [9] | activation [7] 8.84% | Potency [10] | Potency [2] | outcome [3] | Potency [8]

CCOP(=O)(NC(C)C)Oc1ccc(S(C)(=O)=O)c(C)c1 (stereo not drawn)
inactive: activation [6] 6.06% | Potency [12] | Potency [9] | activation [7] -2.2% | activation [1] 2.64% | Potency [10] | outcome [3] | Potency [8] | activation [5] -0.438%

CCOP(=O)(OCC)Oc1ccc2c(C)c(Cl)c(=O)oc2c1
inactive: activation [6] -0.972% | Potency [12] | Potency [9] | activation [7] 2.16% | activation [1] -3.39% | Potency [10] | Potency [2] | activation [5] 0.977%

CC(C)(c1ccccc1)c1cc(-n2nc3ccccc3n2)c(O)c(C(C)(C)c2ccccc2)c1
active: Potency [8] 61.1 µM
inactive: activation [1] -6.85% | Potency [10] | Potency [2] | outcome [3] | activation [5] 0.903% | outcome [11]
-5.71%: max response [4]

COc1cc(Cl)c(OC)cc1Cl
inactive: activation [1] -1.33% | Potency [10] | outcome [3] | Potency [8]

O=S(=O)(c1ccc(O)cc1)c1ccc(O)cc1
-2.49%: max response [4]
inactive: Potency [9] | activation [7] -2.06% | activation [1] -0.412% | Potency [10] | Potency [2] | outcome [3] | activation [5] -0.813% | outcome [11]

CCOP(OCC)OCC
-0.591%: max response [4]
inactive: Potency [9] | outcome [11]

CCC/C(=N\OCC)C1=C(O)CC(CC(C)SCC)CC1=O (stereo not drawn)
inactive: activation [1] -6.86% | Potency [10] | Potency [2] | outcome [3] | Potency [8] | activation [5] 0.879% | outcome [11]
-4.54%: max response [4]

O=Cc1cccc(Oc2ccccc2)c1
inactive: Potency [10] | Potency [8] | activation [5] -0.909% | outcome [11]
6.44%: max response [4]

CC(C)(C)OOC(C)(C)c1ccc(C(C)(C)OOC(C)(C)C)cc1
-9.77%: max response [4]
inactive: activation [6] 4.74% | Potency [12] | Potency [9] | activation [7] 3.45% | activation [1] -6.76% | Potency [2] | outcome [3] | Potency [8]

CC(Oc1ccc(Cl)cc1Cl)C(=O)O (stereo not drawn)
11.7%: max response [4]
inactive: activation [7] -0.107% | activation [1] 6.74% | Potency [10] | outcome [3] | activation [5] -1.28% | outcome [11]

Clc1ccc([C@@]2(Cn3cncn3)C[C@H](Br)CO2)c(Cl)c1
inactive: Potency [9] | activation [1] 2.56% | Potency [10] | Potency [8] | activation [5] -1.71%
-2.9%: max response [4]

CS/C(C)=N/OC(=O)N(C)SN(C)C(=O)O/N=C(\C)SC
inactive: activation [6] -1.29% | Potency [12] | Potency [9] | activation [7] 3.69% | activation [1] 10.5% | Potency [10] | Potency [2] | Potency [8] | outcome [11]

CCOc1nc(C(Cl)(Cl)Cl)ns1
-11.9%: max response [4]
inactive: Potency [2] | outcome [3] | activation [5] 0.185%

O=P(O)(O)CN(CP(=O)(O)O)CP(=O)(O)O
inactive: Potency [10] | Potency [2] | outcome [3] | outcome [11]

CCCN(CC)CC1COC2(CCC(C(C)(C)C)CC2)O1 (stereo not drawn)
inactive: activation [1] 11.4% | Potency [10] | outcome [3] | Potency [8] | activation [5] -1.56% | outcome [11]
-11.3%: max response [4]

C=CCC1=C(C)[C@@H](OC(=O)[C@@H]2[C@@H](C=C(C)C)C2(C)C)CC1=O
inactive: Potency [9] | activation [7] 1.33% | activation [1] 1.31% | Potency [10] | outcome [3] | activation [5] -0.0415%
6.67%: max response [4]
active: Potency [8] 61.1 µM

CCCN(CCC)c1c([N+](=O)[O-])cc(C(F)(F)F)c(N)c1[N+](=O)[O-]
inactive: activation [7] 9.33%

CNC(=O)/C=C(\C)OP(=O)(OC)OC
inactive: Potency [9] | activation [7] 6.76% | activation [1] -1.15% | Potency [2] | outcome [3] | Potency [8]
-13.8%: max response [4]
